# The source made the active and inactive calls. Where a call stands in place of a potency, no number is given. The call rests on the fitted dose curve; in most records, active means well fitted activation curve with a large enough effect; inconclusive means small, poorly fitted or top-dose-only effect; inactive means no such curve, though single readings can be large or run the other way.
# Assay: Counterscreen for Identifying a Potential Treatment of Ataxia-Telangiectasia: Hit Validation
# Conditions: cell-free AlphaLISA/AlphaScreen artifact counterscreen, PBS only, no cells; series mostly up to 76.9 µM
# Outline: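 Without cells, compounds at up to 76.7 uM final were combined with premixed anti-pKAP1/anti-KAP1 AlphaLISA bead reagents, protease inhibitors and lysis buffer; signal read after 6 hr at 25C to flag assay-platform artifacts.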
# Potency means the concentration at half of the fitted maximal effect.
row,SMILES,Potency
1,Cc1ccccc1S(=O)(=O)Oc1ccc2ccc(O)cc2c1,inactive
2,CCCc1nn(C)c(C(=O)Nc2ccc(C(C)(C)C)cc2)c1Cl,inactive
3,O=C1NC(NS(=O)(=O)c2ccc(Cl)cc2)(C(F)(F)F)C(=O)N1CCc1ccccc1 (stereo not given),inactive
4,N=c1ccn(Cc2ccc([N+](=O)[O-])cc2)cc1,inactive
5,CCN(c1ccccc1)S(=O)(=O)c1ccc(Cl)c(C(=O)N(CC2CCCO2)C2CCS(=O)(=O)C2)c1 (stereo not given),inactive
6,CCn1c(N2CCN(CC(=O)c3c[nH]c4ccccc34)CC2)nc2c1c(=O)[nH]c(=O)n2C,inactive
7,Cc1nc(Nc2ccc(Cl)cc2)c2oc3ccccc3c2n1,inactive
8,COc1ccc(-c2csc(-c3ccc(O)cc3)n2)cc1,inactive
9,COc1ccccc1NC(=O)C1CCCN(S(=O)(=O)c2ccc(-n3cnnn3)cc2)C1 (stereo not given),inactive
10,CCN(CC)S(=O)(=O)c1ccc(Cl)c(NC(=O)CCCCl)c1,inactive
11,C=C1CCC[C@]2(C)C[C@H]3OC(=O)C(CN4CCCCC4CO)[C@H]3CC12 (stereo not given in full),inactive
12,CC(=O)Nc1ccc(S(=O)(=O)NCC2(N3CCOCC3)CCCCC2)cc1,inactive
13,COc1cc(CCC(C)NCc2ccccc2)ccc1O (stereo not given),inactive
14,CC(=O)c1sc2nc(C)c3c(c2c1N)CCCC3,46.3 µM (active)
15,CCc1ccc(NC(=O)CNCc2ccc(OC)c(OC)c2)cc1,inactive
16,CCOC(=O)NC(C(Cl)(Cl)Cl)S(=O)(=O)c1ccccc1 (stereo not given),inactive
17,COc1ccc(C(=O)/C=C/C(=O)N(CC(=O)NC2CCCCC2)Cc2ccccc2)c(O)c1,inactive
18,Cc1nnc(SCC(=O)NC(=O)Nc2ccc3c(c2)OCCO3)n1N,inactive
19,CCn1nc(C)c(/C=N/NC(=O)Cn2cncn2)c1C,inactive
20,COc1cc(/C=C2\CCOC2=O)cc(OC)c1OC,inactive

row,SMILES,Potency
1,CC1CCCC(C)N1CCCNC(=O)Cn1ncc2c3ccccc3n(C)c2c1=O (stereo not given),inactive
2,CC(C)CNS(=O)(=O)c1cc(C(=O)O)c(Cl)cc1Cl,inactive
3,CN(C)Cc1ccc(F)cc1Sc1cc(Cl)ccc1Cl,inactive
4,Clc1cccc(CN2CCC(Cc3ccccc3)CC2)c1,inactive
5,CC(=O)Nc1ccc(NC2=CC(=O)c3ccccc3C2=O)cc1,inactive
6,CC1=NN(C(C#N)c2ccc([N+](=O)[O-])cc2)C(C)(C)C1 (stereo not given),inactive
7,CN(C)S(=O)(=O)c1ccc(NC(=O)c2ccc([N+](=O)[O-])cc2)cc1,inactive
8,N#Cc1c(-c2ccccc2)cc(-c2ccccc2)[nH]c1=O,inactive
9,CCC(=O)c1ccc2c(c1)OCCO2,inactive
10,CCCCCCCCCn1ccc(=N)cc1,inactive
11,O=C(O)CCCC(=O)N1N=C(c2ccccc2)CC1c1cccs1 (stereo not given),inactive
12,O=C(/C(=C/c1ccc(Cl)cc1)c1nc2ccccc2[nH]1)c1cccs1,inactive
13,NCC(=O)c1cccc2ccc[n+]([O-])c12,inactive
14,Cc1cc2c(c(=O)o1)C(CCC1CCCCC1)C(C#N)=C(N)O2 (stereo not given),inactive
15,COc1cccc(/C=N/NC(=O)c2cc3cc([N+](=O)[O-])ccc3s2)c1O,inactive
16,O=C(CSc1nnc(CNC(=O)c2ccccc2)o1)NCCc1ccccc1,inactive
17,O=C(NC12CC3CC(CC(C3)C1)C2)c1cccc(OC(F)F)c1,inactive
18,CSc1nc(SCC(=O)O)c2c3c(sc2n1)COC(C)(C)C3,inactive
19,Cc1ccc2c(c1)sc(=NC(=O)C1CC1)n2C,inactive
20,CCNC(=S)N(CCc1c(C)[nH]c2ccccc12)Cc1cccnc1,inactive

# Reference: PubChem BioAssay AID493185 (National Center for Advancing Translational Sciences (NCATS), 2011)
